# Reference: PubChem BioAssay AID1851 (National Center for Advancing Translational Sciences (NCATS), 2009)
# “And” between values parts separate entries of the source, which are not always exact repeats. Equal entries are not always repeated. Among all 16,000 compounds or so, about 5,700 (36%) were called active. About 24% were inconclusive and are not listed. The call rests on the fitted dose curve; in most records, active means well fitted curve in the direction sought with a large enough effect; inconclusive means small, poorly fitted or top-dose-only effect, or effect the other way; inactive means no such curve, though single readings can be large or run the other way. The list shows a part of the results. Some compounds were tested as several samples or in several runs, with calls that do not always agree.
# Target: Cytochrome P450 1A2 (Homo sapiens) (UniProt P05177)
# Sequence (P05177 whole entry, looked up): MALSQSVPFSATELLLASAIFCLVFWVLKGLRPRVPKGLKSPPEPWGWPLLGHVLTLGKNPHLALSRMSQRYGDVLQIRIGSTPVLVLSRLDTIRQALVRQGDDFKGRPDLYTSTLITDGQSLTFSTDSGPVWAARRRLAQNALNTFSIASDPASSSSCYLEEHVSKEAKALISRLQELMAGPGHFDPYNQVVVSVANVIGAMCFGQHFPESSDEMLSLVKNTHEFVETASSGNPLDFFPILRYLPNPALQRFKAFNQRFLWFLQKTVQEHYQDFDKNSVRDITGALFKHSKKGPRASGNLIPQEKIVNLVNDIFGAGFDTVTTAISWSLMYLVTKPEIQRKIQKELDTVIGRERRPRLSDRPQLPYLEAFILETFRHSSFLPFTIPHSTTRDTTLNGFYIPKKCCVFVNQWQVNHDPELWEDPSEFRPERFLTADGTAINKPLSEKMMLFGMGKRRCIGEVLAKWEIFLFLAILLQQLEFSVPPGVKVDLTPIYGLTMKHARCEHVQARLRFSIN
# Experiment: Cytochrome panel assay with activity outcomes
# Details: recombinant CYP, pro-luciferin dealkylation, luminescence, p450-cyp1a2; series mostly up to 57.1 µM
# On the % scale 0 is the no-effect control and ±100 the full control effect.
Structure (SMILES),AC50,"activity, negative = inhibition"
COc1ccc(-c2nc3cnc(Nc4cccc(OC)c4)nc3n(Cc3cccs3)c2=O)cc1,inactive,
CO[C@@H]1COC(=O)[C@H]2CCCN2C(=O)[C@@H](C)COC(=O)CCC[C@H]1C,,6.36% [at 11.4 µM] (inactive)
c1cncc(-c2cncnc2NCc2cccs2)c1,0.316 µM (active),
O=C(COc1ccccc1Cl)Nc1cc(Cl)ccc1Oc1ccccc1,2.51 µM (active),
Cc1cccc(NC(=O)C23CCC(C)(C2Br)C3(C)C)c1 (stereo not drawn),15.8 µM (active),
C/C(=N/O)c1ccc2cc(Br)c3ccccc3c2c1,,-13.6% [at 2.29 µM] (inactive)
Cc1ccc(C(C(=O)NC2CCCCC2)N2CCN(C(=O)c3ccco3)CC2)cc1 (stereo not drawn),inactive,
Cc1ccc(C(=O)Nc2nc3ccccc3n3nnnc23)cc1,2.51 µM (active),
COc1cccc2c1C(=O)c1c(O)c3c(c(O)c1C2=O)C[C@](O)(C(=O)CO)C[C@H]3O[C@@H]1C[C@H](N)[C@H](O)[C@H](C)O1,inactive,
Cc1nc2cnc(Oc3cccc(Cl)c3)nc2n(C2CC2)c1=O,6.31 µM (active),
O=C(c1coc2ccccc2c1=O)N1CCN(c2cccc(C(F)(F)F)c2)CC1,31.6 µM (active),
Cc1ccc([C@@]2(C)CC/C(=N/N=C3\CC[C@](C)(c4ccc(C)c(C)c4)c4cc(C)c(C)cc43)c3cc(C)c(C)cc32)cc1C,,-12.4% [at 11.4 µM] (inactive)
CSc1ccc2c(c1)N(CC[C@H]1CCCCN1C)c1ccccc1S2,7.94 µM (active),
O=C(COc1ccc(Cl)cc1)N1CCN(Cc2ccc3c(c2)OCO3)CC1,5.01 µM (active),
O=c1c2ccccc2nc2n1CCC2,6.31 µM (active),
N#Cc1ccc(-c2ccc(F)cc2)nc1Sc1ccccc1,0.891 µM (active),
CC(=NCCN1CCN(C(=S)Nc2ccccc2)CC1)C1=C(O)CC(C)(C)CC1=O,inactive,
O=C(O)c1ccc(S(=O)(=O)N=Nc2c(O)[nH]c3ccccc23)cc1,,-11.7% [at 11.4 µM] (inactive)
NC(N)=N/N=C(/c1ccccc1)c1ccc(O)cc1O,3.16 µM (active),
CC(C)(C)C(=O)OCc1cn(-c2ccc(Cl)cc2)nn1,0.708 µM (active),

Structure (SMILES),AC50,"activity, negative = inhibition"
Cc1sc(N)c(C(=O)c2cccc(C(F)(F)F)c2)c1C,15.8 µM (active),
Cn1c([N+](=O)[O-])cnc1COC(N)=O,inactive,
CCCCC1(C)OC(=O)C(=Cc2ccc(N(CC)CC)cc2)C(=O)O1 (stereo not drawn),5.01 µM (active),
COC(=O)N1CCC2(CC1)CN(c1ccncc1)C2,inactive,
O=C(O)C[n+]1ccccc1,,-7.86% [at 11.4 µM] (inactive)
CCCCOc1ccc(C(=O)CCN2CCCCC2)cc1,3.16 µM (active),
C=CCSc1nn2c(=O)c3ccccc3nc2s1,1 µM (active),
CC(O)(P(=O)(O)O)P(=O)(O)O,,-0.0229% [at 25.6 µM] (inactive)
CN(c1ccc(C(=O)NC2CC3CCC2C3)cc1)S(C)(=O)=O (stereo not drawn),inactive,
NS(=O)(=O)c1ccc(N=Nc2ccc(O)c(C(=O)O)c2)cc1,,-20.9% [at 11.4 µM] (inactive)
Cn1c(-c2ccc3c(c2)OCO3)cc(=O)c2ccccc21,5.01 µM (active),
CS(=O)(=O)N1CCC[C@@]2(CCN(c3ncccn3)C2)C1,inactive,
O=C(NC(=S)Nc1ccc(Oc2ccc(Cl)cc2)cc1)c1ccccc1,inactive,
COC(=O)C1=C(C)NC(C)=C(C(=O)OCCSc2ccccc2)[C@@H]1C,0.794 µM (active),
CC[C@]1(O)C[C@@H]2CN(CCc3c([nH]c4ccccc34)[C@](C(=O)OC)(c3cc4c(cc3OC)N(C)[C@H]3[C@](O)(C(=O)OC)[C@@H](C(=O)OC)[C@@]5(CC)C=CCN6CC[C@@]43[C@@H]65)C2)C1,inactive,
Cc1cc2c(c(=O)o1)[C@@H](O)[C@H]1O[C@@H]1C2=O,,-3.99% [at 11.4 µM] (inactive)
Cc1nc2cnc(N3CCOCC3)nc2n(CCC#N)c1=O,12.6 µM (active),
Cc1ccccc1NC(=O)C(C)c1cccc(C(=O)c2ccccc2)c1 (stereo not drawn),11.2 µM (active),
CN(C)CCCNc1cc(O)c2c(c1O)C(=O)c1ccccc1C2=O,,-23.1% [at 2.29 µM] (inactive)
C[C@H](N=C(NC#N)Nc1ccncc1)C(C)(C)C,inactive and 15.8 µM (active),

Structure (SMILES),AC50,"activity, negative = inhibition"
C[N@+]1(CCC(=O)c2ccccc2)CC[C@H]2CC[C@H](C2)C1,,-19% [at 11.4 µM] (inactive)
Nc1nc(-c2ccccc2)c(-c2ccccc2)s1,2.82 µM (active),
CCN1C(=O)[C@H]2[C@H]3[C@H](O)[C@H](O)C/C(=N/O[C@@H](C)c4cn([C@H](CO)Cc5ccccc5)nn4)[C@@H]3CC[C@@H]2C1=O,,-6.67% [at 11.4 µM] (inactive) and -6.23% [at 11.4 µM] (inactive)
COc1ccccc1CNc1ccnc(-c2ccccc2Cl)n1,5.01 µM (active),
CCOC(=O)c1c2c(n3ccccc13)C(=O)c1ccccc1C2=O,0.1 µM (active),
CCN1CCN(c2nc(-c3ccccn3)nc3ccccc23)CC1,11.2 µM (active),
Cc1cccc(C)c1OC1(c2ccccc2)OC(=O)c2ccccc21 (stereo not drawn),20 µM (active),
COc1ccc(/C(O)=C2/C(=O)C(=O)N(CCCC(=O)O)C2c2ccc(OC)cc2)cc1 (stereo not drawn),inactive,
Nc1c(-c2cccs2)cnn1-c1nc(-c2ccc(F)cc2)cs1,0.447 µM (active),
CC1=CC=CN2CC(O)CN=C12 (stereo not drawn),inactive,
CCn1nc(C(=O)Nc2ccccc2C)c(Cl)c1Cl,1.26 µM (active),
Cc1ccc2nc(SCC(=O)c3ccc4c(c3)OCO4)[nH]c2c1,1 µM (active),
O=C(O)[C@@H](S)[C@H](S)C(=O)O,,-20.1% [at 11.4 µM] (inactive)
Cc1cccn2c(/C=N/OCc3cccc(F)c3)c(-c3ccc(Cl)cc3)nc12,2 µM (active),
CSc1nc(Oc2ccc(=O)[nH]n2)nc(N(C)C)n1,inactive,
O=c1c(-c2nc3ccccc3s2)cccn1Cc1ccccc1,1.78 µM (active),
O=C(c1ccncc1)N1CCC2(CCN(Cc3ccncc3)CC2)CC1,inactive,
CS(=O)(=O)Nc1cccc(-c2cc(Nc3ccccc3)ncn2)c1,0.398 µM (active),
